The campaign covered roughly 2,400 compounds. About 1,800 (75%) were called active. So high a share suggests a set chosen from earlier hits. Not all results are given here. Values without a mark were called inactive. No stated cut-off is given here; in the data, active means inhibition above about 22%; inactive means the rest.

A word on the inhibition: it is the percentage by which the read-out fell short of the control.

This assay in a line: calcium response inhibition in counter-screen line – cell-based, fluorescence, counter-screen for hTAAR1 antagonist project (AID 651780).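 Further: CHO-Ga16 host cells stimulated with ATP at an EC80 level; 0% = agonist EC80 plus vehicle and 100% = vehicle without agonist.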 Particulars: counterscreen cell line, antagonist mode, at 3 µM, active compounds read high. For orientation: Counterscreens check selectivity or assay interference.
For the molecule `CC(=O)OCCN(CCCn1c(-c2ccncc2)nc2ccccc21)c1nc(-c2ccc(C)cc2)cs1`, the inhibition was 24.1% (active). On to `CCN=C1SC(CC(=O)Nc2ccc(C)cc2)C(=O)N1CC` (centres undefined), for which the inhibition was 29.4% (active). Take `COc1ccc(N(CC(=O)N/N=C/c2cccs2)S(=O)(=O)c2ccc(OC)c(OC)c2)cc1`: the inhibition is 25.2% (active). As for `C[C@H](O)[C@@H]1C(=O)N2CCc3c([nH]c4c(-c5ccc6c(c5)OCO6)cccc34)[C@@H]2C[C@@H]1N(C)C(=O)c1ccco1`, the figure is 35.2% (active); as for `COc1ccc(/C=C/C(=O)Nc2ccc(C34CC5CC(CC(O)(C5)C3)C4)cc2)cc1OC`, 37% (active). Take `COc1ccc(-c2cc(C(=O)N(C)CC(=O)Nc3ccccc3Cl)c3ccccc3n2)cc1OC`: the inhibition is 27.4% (active). In the case of `CCOc1ccc(N2CC(C(=O)N/N=C/c3sccc3C)CC2=O)cc1` (centres undefined), the inhibition was 10.5%. For `Cc1cccc(NC(=O)c2nc[nH]c2C(=O)NCC(=O)OCc2ccccc2)c1`, the inhibition is 26% (active). The figure for `NNC(=O)CNC(c1ccccc1)c1cc(Cl)ccc1NC(=O)c1ccccc1` (centres undefined) is 22.9% (active); for `C=CCn1c(SCc2cccc(F)c2)nc2cc(C(=O)N3CCC(C(N)=O)CC3)ccc2c1=O` it is 25.6% (active). Turning to `COc1ccc(C2=NOC(Cn3nc(C(=O)NCc4ccc5c(c4)OCO5)cc3-c3ccccc3)C2)cc1` (centres undefined), the inhibition is 34.1% (active). As to `COC(=O)[C@@]1(Sc2ccc(C)cc2)CC(=O)N(c2cccc(SC)c2)[C@@H]1c1ccccc1`, the inhibition was 21.8% (active).

For `C[C@@H]1CN([C@@H](C)CO)S(=O)(=O)c2ccc(C#Cc3cccc(F)c3)cc2O[C@H]1CN(C)S(=O)(=O)c1cn(C)cn1`, the inhibition was 38.3% (active).

As to `O=C(N/N=C/c1ccc(OC(=O)c2ccccc2Cl)cc1)c1ccc(O)cc1`, the inhibition was 36.3% (active). On to `CCOC(=O)C1C(c2ccc(OC)c(OC)c2)c2c([nH][nH]c2=O)CC1(C)O` (centres undefined), for which the inhibition was 25.2% (active). The figure for `Cc1cccc(C)c1NC(=O)CNC(=O)C1CCCC1` is 5.58%; for `COc1ccc(CN(C)C(=O)c2cc(-c3ccc(C)cc3C)nc3ccccc23)c(OC)c1OC` it is 28% (active); for `CC(C)(C)OC(=O)NCCCCCNC(=O)c1nc[nH]c1C(=O)NCc1ccccc1` it is 22% (active). With `COc1ccc(C(=O)Nc2cccc(NC(=O)c3ccc(OC)cc3OC)n2)c(OC)c1`, the inhibition is 22.6% (active). For the molecule `C/C(=N\Nc1ncc(Cl)cc1Cl)c1ccc(S(=O)(=O)NCc2ccco2)cc1`, the inhibition is 28.7% (active). With `O=C1c2ccccc2C(=O)N1CCC#Cc1ccc2cc(C3(O)CCCCC3)oc(=O)c2c1`, the inhibition is 44% (active).

With `COc1ccc(S(=O)(=O)N2CCCC(C(=O)Nc3ccc(NC(=O)c4ccccn4)cc3)C2)cc1` (centres undefined), the inhibition is 29.2% (active). Take `Cc1ccc2cccc(OCCCOc3ccccc3CO)c2n1`: the inhibition is 20.3%. Take `O=C(NCc1ccc2c(c1)OCO2)c1c(-c2ccsc2)sc2ccccc12`: the inhibition was 21.1%. As to `Cc1ccc(NC(=O)c2ccc(CSc3ncnc4nc[nH]c34)cc2)c(C)c1`, the inhibition was 17.2%.

`Cc1ccccc1OCC(=O)Nc1ccc(N2CCN(C(=O)C(C)C)CC2)c(Cl)c1`: the inhibition was 43.2% (active). As for `C=CCC[C@@H](Cc1ccc(F)cc1)C(=O)O[C@H](CNC(=O)[C@H](CC=C)CC(=O)N(CCO)Cc1ccccc1)c1ccccc1`, the figure is 39.2% (active); as for `COc1ccc(-c2cc(C(=O)Nc3ccccc3O)c3ccccc3n2)cc1`, 32.2% (active). In the case of `COC(=O)Cc1nnn2c1[C@H](C)[C@H](c1ccccc1[N+](=O)[O-])OCC2`, the inhibition is 5.35%.

For the origin of these results see PubChem BioAssay AID651780 (The Scripps Research Institute Molecular Screening Center, 2012).
